# Rows were chosen to be rich in hits. Some 3.9% of all compounds tested hit in one or more screens of this group.
# HGIII-sPLA2 inh – Blocks human group III sPLA2 activity. Q9NZ20. hit rate 0.56% among 370,000. inhibition, % at 12.2 µM. QFRET BODIPY PC-A2 liposome hydrolysis, fluorescence. AID 743126;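 active = inhibition above mean plus 3 SD of compounds lying within the high and low control bounds, cut at about 19% in these data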;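 note: 0% = median of test compound wells and 100% = no enzyme DMSO wells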
# Target sequence (Q9NZ20 whole entry, looked up): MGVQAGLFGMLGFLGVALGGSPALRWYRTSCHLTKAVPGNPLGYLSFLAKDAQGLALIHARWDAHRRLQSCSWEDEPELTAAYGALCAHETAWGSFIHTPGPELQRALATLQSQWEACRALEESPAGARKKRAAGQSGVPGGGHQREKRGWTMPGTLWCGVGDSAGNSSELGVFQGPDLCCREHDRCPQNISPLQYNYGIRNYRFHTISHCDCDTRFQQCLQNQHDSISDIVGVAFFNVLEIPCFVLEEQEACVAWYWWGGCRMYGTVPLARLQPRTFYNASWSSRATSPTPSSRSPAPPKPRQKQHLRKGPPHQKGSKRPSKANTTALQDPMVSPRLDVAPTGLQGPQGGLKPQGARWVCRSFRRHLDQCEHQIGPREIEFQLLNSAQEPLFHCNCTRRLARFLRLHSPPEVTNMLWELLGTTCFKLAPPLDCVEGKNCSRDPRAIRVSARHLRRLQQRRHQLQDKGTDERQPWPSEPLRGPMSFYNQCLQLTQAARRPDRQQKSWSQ
# AHR activator – human AHR activation. P35869. AHR-responsive luciferase reporter cells, luminescence. hit rate 2.5% among 320,000. activation, % at 5 µM; in the data active = activation above about 47%;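 note: 0% = vehicle wells and 100% = reference agonist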
# PLC-beta3 inh – blocks human PLC-beta3 enzyme activity; Purified PLC-beta3, fluorogenic substrate, fluorescence; Q01970; inhibition, % at 12.2 µM; hit rate 0.18% among 370,000; in the data active = inhibition above about 11%;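 note: 0% = median of compound wells on plate and 100% = full blocker control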
# CR mimetic SO – yeast age-related superoxide inhibition as caloric restriction mimetic; S. cerevisiae aged cells, superoxide DHE fluorescence; stronger effect = lower value; superoxide response (% of plate mean), % at 10 µM; hit rate 0.18% among 330,000;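 active = superoxide response under a set limit, about three screen SD below normal, cut at about 65% in these data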;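 note: yeast aged for seven days with compound at 30 °C before DHE staining; 100% = average MFI of all compound-treated wells on the plate with controls excluded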
# HIF activator – HIF pathway transcriptional activation; hit rate 0.32% among 300,000; U2OS HRE-luciferase reporter, luminescence; normalized: DMSO 0%, desferrioxamine 100%; activation, % at 7.5 µM (by protocol);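 active = mean activation of at least 10% of the iron chelator positive control signal, with at least half of replicates also reaching 10%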
# PLC-gamma1 inh – PLC-gamma1 (human) inhibition, primary screen; P19174; purified PLC-gamma1, fluorogenic substrate, fluorescence; inhibition, % at 12.2 µM; hit rate 0.84% among 370,000; AID 720700; in the data active = inhibition above about 9.5%
# * marks the source's active call; other numbers are inactive results; i = inactive; . = no result shown.
SMILES,HGIII-sPLA2 inh,AHR activator,PLC-beta3 inh,CR mimetic SO,HIF activator,PLC-gamma1 inh
COC(=O)Nc1nnc(Cc2ccc(OC)cc2)s1,2,3,2,90,40*,7
COc1ccc(C(=O)NCCCNC(=O)c2ccc(C)nc2)cc1,3,-1,1,90,-1,-1
O=C(Nc1ccc(-c2nc3ccccc3s2)cc1)C1=COCCO1,11,50*,-8,99,-3,-3
COc1ccc(-c2oc3ccccc3c2C#Cc2cncn2C)cc1,-8,49*,-288,121,.,-202
COc1ccc(C(C(=O)N(C)C2CCCC2)N(Cc2ccc(F)cc2)C(=O)c2ncn[nH]2)cc1OC (stereo not given),-3,.,-2,.,.,-1
COc1ccc2c(-c3cccnc3)cc(=O)[nH]c2c1,9,78*,-46,108,-1,-37
COCc1cc(C)nc2sc(C(=O)OC(C)C)c(N)c12,-1,72*,i,97,1,i
Cc1ccc([C@@H]2C[C@H]3[C@@H](CN2S(=O)(=O)c2ccc(C)cc2)C(=O)C[C@@H](c2ccc(C)cc2)N3S(=O)(=O)c2ccc(Cl)cc2)cc1,-4,.,1,.,.,5
Cc1cccc(Nc2nc(-c3ccccc3)c(C(=O)Nc3cccnc3)s2)c1,-10,51*,i,99,1,i
Cc1ccc(-n2cc(CN3CCNC(=O)CC3)c(-c3ccc(F)cc3)n2)cc1,-12,0,-7,96,0,5
COc1cccc(C2(O)C(=O)Nc3ccccc32)c1 (stereo not given),-3,2,-3,92,1,2
COc1ccc(-c2ccc3c(n2)CCCN3S(=O)(=O)c2cccs2)cc1,-3,.,-84,.,.,-66
Cc1ccc(Cl)cc1NC(=O)OCCN(C)C(=O)Nc1cc(Cl)ccc1C,9,.,1,.,.,2
c1cncc(N=c2scc(-c3cccc4ccccc34)n2CCCn2ccnc2)c1,-13,56*,-6,105,0,-4
Cc1ccc2oc(-c3cccc(NC(=O)Cn4cnc5c(=O)n(C)c(=O)n(C)c54)c3)nc2c1,.,23,.,125,1,.
O=C(CCS(=O)(=O)c1ccccc1)Nc1ccc(F)cc1Cl,-4,.,0,.,.,-1
Cc1cc(C)c2[nH]c(O)c(N=Nc3ccc(C(=O)O)cc3)c2c1,5,0,-4,101,0,0
Cc1cc(NC(=O)c2cccs2)ccc1NC(=O)Cc1ccccc1,-7,8,3,82,0,-3
CCN1CCN(CC(=O)Nc2cc(S(=O)(=O)N(CC)c3ccccc3)ccc2Cl)CC1,-23,-1,3,77,.,9.5*
COc1ccc(N2CCN(c3ccc(C(N)=O)cc3[N+](=O)[O-])CC2)cc1,0,-2,0,90,1,0
O=C(Cn1cnc2ccccc2c1=O)N1CCN(Cc2ccc(F)cc2)CC1,12,.,2,.,.,5
CCOc1ccccc1NC(=O)c1c(Br)cnn1C,17,59*,-6,93,0,2
Cc1nc(NC(C)C)c2cnn(CCc3ccccc3)c2n1,-2,59*,-1,103,1,0
N#Cc1cccnc1N1CCN(C(c2ccnc3ccccc23)c2nnnn2-c2ccc3c(c2)OCCO3)CC1 (stereo not given),-1,.,-42,.,.,-28
Cc1[nH]nc2c1C(c1ccc(Br)cc1)N(Cc1ccccc1)C2=O (stereo not given),-16,.,-1,.,.,5
SMILES,HGIII-sPLA2 inh,AHR activator,PLC-beta3 inh,CR mimetic SO,HIF activator,PLC-gamma1 inh
CCCc1cc(=O)oc2cc(C)cc(OCC(=O)NCc3ccccn3)c12,1,17,-235,94,0,-156
Cc1cc(C)nc(NC(=O)c2cccc(Br)c2)n1,2,32,-2,85,2,3
O=C(NCC(c1cccnc1)N1CCOCC1)NC1CCCCC1 (stereo not given),2,-3,-1,88,0,1
Cc1ccc(C2=N/C(=C/N3CCOCC3)C(=O)O2)cc1,-3,57*,5,102,3,5
COc1ccccc1Nc1nc(-c2sc(NC(=O)CC(C)C)nc2C)cs1,3,71*,-24,96,-1,-12
O=C(/C=C/Nc1ccc(F)cc1Br)c1ccccc1,-23,51*,2,95,-2,-2
Cc1ccc(C(=O)Nc2ccc(OCc3ccccc3)cc2)cc1[N+](=O)[O-],6,-4,-1,122,0,2
Cc1cc(/C=C2/NC(=S)NC2=O)c(C)n1-c1cccnc1,0,38,-23,98,0,-23
Cc1ccc(NC(=S)NNC(=O)CSc2nc3sc4c(c3c(=O)n2-c2ccccc2)CCCC4)cc1,-1,.,2,.,.,4
COc1ccc(Nc2nc(N)nc(C(F)(F)F)n2)c(OC)c1,-4,76*,2,96,1,-1
Cc1nc(C)c(NC(=O)N2CCc3ccccc32)cc1NC(=O)N1CCc2ccccc21,-5,50*,1,119,.,0
CCC(=O)N(Cc1ccco1)c1nc(C(=O)Nc2ccc(Cl)cc2)c(C)s1,3,74*,-2,86,0,3
N=C1c2ccccc2CN1NC(=O)CC12CC3CC(CC(C3)C1)C2,-16,4,-3,56*,0,1
O=C(Nc1ccccc1)c1cc(N2CCOCC2)nc2ccccc12,-3,58*,-360,109,-1,-305
CCCCCN1CCCCC(NC(=O)Cc2ccccc2)C1=O (stereo not given),-3,.,2,.,.,0
COc1cccc(-c2nnc(Nc3nc4c(F)cccc4s3)o2)c1,-9,64*,-209,124,1,-195
CC(=O)c1ccc(N=Nc2c(C)[nH]n(-c3ccccc3)c2=O)cc1,11,54*,-1,103,0,5
Cn1cc(-c2ccc(Cl)cc2)cc(C#N)c1=O,3,-3,-49,97,0,-35
COC(=O)c1cc2c(cc1Cl)N1CCCCCC1=NS2(=O)=O,8,0,-6,99,.,1
Cn1ccsc1=NC(=O)c1ccc(Cl)c([N+](=O)[O-])c1,0,68*,-3,98,0,1
Cc1cccc(-c2noc(CN(C)S(=O)(=O)c3cc(Cl)ccc3Cl)n2)c1,-5,5,-3,114,168*,3
O=C(CN1CCCC1)N1CCCc2ccccc21,6,2,-1,94,-1,0
CCN(c1ccccc1)S(=O)(=O)c1ccc(C(=O)Nc2ccc(C)cn2)cc1,-5,1,-4,82,1,4
CCn1ncc(Br)c1C(=O)Nc1ccc(C(C)C)cc1,10,77*,-2,114,-18,2
COc1ccc(-c2nn(-c3ccccc3)cc2/C=N/NS(=O)(=O)c2ccccc2)cc1,-27,50*,-9,112,2,-6
COc1ccccc1N(CC(=O)N/N=C/c1c(O)ccc2ccccc12)S(C)(=O)=O,1,25,-28,110,11*,-19

# Screening data: PubChem BioAssay, several laboratories
